# Values joined by “and” are separate entries in the source; they are usually repeats but may differ in a detail not shown here. Equal entries are not always repeated. Results filed as inconclusive are left out. A call without a number means that no potency is given here. Active and inactive are the calls of the source. Unless noted, calls follow the shape of the dose curve; as a rule, active = well fitted curve in the direction sought with a large enough effect; inconclusive = small, poorly fitted or top-dose-only effect, or another doubt; inactive = no such curve, though single readings can be large; an effect the other way counts as inactive or inconclusive.
# Tests used:
# [1] = P-glycoprotein substrates identified in KB-3-1 adenocarcinoma cell line, qHTS therapeutic library screen (AID 1346986); also: nearly all actives have a fitted effect of over 60% in size;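 also: potency is read from the fitted curve at half-maximal effect; potency is for cytotoxicity meaning loss of cell viability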
# Method in brief: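 Resistance attributable to P-gp was assessed by comparing AC50 in KB-8-5-11 with parental KB-3-1 and by tariquidar reversal. Cells were exposed 72 h and viability read by CellTiter-Glo.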
# [2] = test system: Zika virus NS2B-NS3 protease (unlinked complex); assay: Primary screen GU Rhodamine qHTS for Zika virus inhibitors: Unlinked NS2B-NS3 protease assay (AID 1347159); also: nearly all actives have a fitted effect of over 60% in size
# Method in brief: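 Noncovalent NS2B hydrophilic domain–NS3 protease domain complex (25 nM) preincubated 15 min at room temperature with compounds (up to 114 microM) in 10 mM Tris-HCl pH 8.0, 0.01% Tween 20; 1.5 microM Rhodamine110 substrate added, fluorescence change over 15 min fitted to Hill equation.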
# [3] = test system: Zika virus NS2B-NS3 protease (linked construct); assay: Primary screen NINDS Rhodamine qHTS for Zika virus inhibitors (AID 1347160); also: nearly all actives have a fitted effect of over 55% in size
# Method in brief: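 Purified linked NS2B-NS3 protease (NS2B hydrophilic domain joined to NS3 protease by flexible linker), 25 nM in 10 mM Tris-HCl pH 8.0, 0.01% Tween 20. Compounds titrated, 15 min preincubation at room temperature; 1.5 microM Rhodamine110 substrate, FITC fluorescence change over 15 min.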
# [4] = Primary qHTS for inhibitors of nuclear receptor binding SET domain protein 2 (NSD2) in an RCH-ACV wild type WT cells (2C) (AID 1645877); also: nearly all actives have a fitted effect of over 70% in size; also: potency is read from the fitted curve at half-maximal effect
# [5] = biological target: Glutathione peroxidase 1 (Homo sapiens) (UniProt P07203); assay: Primary qHTS Assay for Inhibitors of Recombinant Selenoprotein Glutathione Peroxidase 1 (GPX1) (AID 1845191); also: nearly all actives have a fitted effect of over 65% in size
# Glutathione peroxidase 1 (Homo sapiens), sequence (P07203 whole entry, looked up): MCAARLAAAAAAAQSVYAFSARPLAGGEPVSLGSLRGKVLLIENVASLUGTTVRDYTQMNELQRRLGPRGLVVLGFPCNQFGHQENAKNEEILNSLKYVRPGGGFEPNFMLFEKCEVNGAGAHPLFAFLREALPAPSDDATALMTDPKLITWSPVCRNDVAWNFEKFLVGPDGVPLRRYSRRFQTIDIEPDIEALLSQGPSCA
# Method in brief: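 Recombinant GPX1 (10 nM final) was preincubated with compound for 30 min at room temperature, then reacted with 1 mM GSH, 0.5 mM CHP, 0.5 mM NADPH and 100 nM glutathione reductase; NADPH fluorescence (340/450 nm) was read at 0 and 15 min.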
# [6] = qHTS drug screen for cell cycle checkpoint inhibitors in PARPi-resistant BRCA-mutant ovarian cancer cell lines. (AID 1963452; calls by dose curve); conditions: PEO1/OlaR viability, CellTiter-Glo luminescence, 96 h, stronger effect = lower value
# Method in brief: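 PEO1, PEO4 and PEO1/OlaR ovarian cancer cells, 600 per well, exposed 96 h at 37C to a dilution series. Viability read by CellTiter-Glo luminescence, normalized to DMSO and empty wells; activity summarized as Z-AUC.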
# HaCat [7] = assay: Cytotoxic Profiling of Annotated Libraries Using Quantitative High-Throughput Screening (AID 1296008); conditions: Five cell lines viability, CellTiter-Glo ATP luminescence, 48-72 h; max response: stronger effect = lower value; also: nearly all actives have a fitted effect of over 60% in size; also: potency is read from the fitted curve at half-maximal effect
# Method in brief: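 Compounds were pin-transferred onto cells and incubated 48 or 72 hr at 37 degree Celsius, 95% humidity. CellTiter-Glo was added, plates sat 10 min at room temperature, then ATP-coupled luminescence was imaged as the viability read-out.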
# [8] = P-glycoprotein substrates identified in KB-8-5-11 adenocarcinoma cell line, qHTS therapeutic library screen (AID 1346987); also: nearly all actives have a fitted effect of over 65% in size; also: potency is read from the fitted curve at half-maximal effect
# Method in brief: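 Steps: plate 500 KB-8-5-11 cells/well in DMEM + 10% FCS (colchicine removed); pin compounds in dose-response; incubate 72 h, 37 degree C, 5% CO2; add CellTiter-Glo, 5 min; read luminescence.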
# [9] = biological target: Catechol O-methyltransferase (Homo sapiens) (UniProt P21964); assay: Confirmatory Screen for Target Class Profiling of Small Molecule Inhibitors of Methyltransferases (AID 1745852); conditions: MTase-Glo luminescence, SAH detection, recombinant enzyme; measured here: COMT max response; stronger effect = lower value
# Catechol O-methyltransferase (Homo sapiens), sequence (P21964 whole entry, looked up): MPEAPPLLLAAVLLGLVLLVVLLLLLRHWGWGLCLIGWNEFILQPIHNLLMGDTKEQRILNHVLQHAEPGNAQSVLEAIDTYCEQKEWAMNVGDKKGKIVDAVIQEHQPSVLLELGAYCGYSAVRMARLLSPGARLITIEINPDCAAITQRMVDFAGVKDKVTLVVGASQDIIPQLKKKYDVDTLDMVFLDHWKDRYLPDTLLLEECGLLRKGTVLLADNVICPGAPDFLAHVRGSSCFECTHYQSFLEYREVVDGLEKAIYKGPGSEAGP
# [10] = biological target: Guanidinoacetate N-methyltransferase (Homo sapiens) (UniProt Q14353); assay: as above; conditions: activity change, negative = inhibition: at 57.3 µM (top of the series) unless noted
# [11] = biological target: Nicotinamide N-methyltransferase (Homo sapiens) (UniProt P40261); assay: as above; conditions: MTase-Glo luminescence, SAH detection, recombinant enzyme; measured here: NNMT max response; stronger effect = lower value
# Nicotinamide N-methyltransferase (Homo sapiens), sequence (P40261 whole entry, looked up): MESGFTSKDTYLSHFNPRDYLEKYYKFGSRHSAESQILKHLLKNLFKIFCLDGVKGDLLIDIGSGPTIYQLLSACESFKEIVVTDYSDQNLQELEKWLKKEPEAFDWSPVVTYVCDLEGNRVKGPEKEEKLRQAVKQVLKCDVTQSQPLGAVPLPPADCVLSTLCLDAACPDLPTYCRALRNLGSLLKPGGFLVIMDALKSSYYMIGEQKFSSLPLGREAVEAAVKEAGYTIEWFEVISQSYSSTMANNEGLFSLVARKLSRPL
# SKOV3 = assay: Primary qHTS to identify gynecologic anti-cancer compounds using libraries of approved drugs and bioactive compounds (AID 1345084); conditions: Gynecologic cancer cell panel viability, ATPlite luminescence, 48 h; series mostly up to 57.5 µM; also: nearly all actives have a fitted effect of over 55% in size; also: potency is read from the fitted curve at half-maximal effect
# Method in brief: (§1)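 Cells, 1,000 per well, were allowed to settle for 16 h at 37 C before compound addition. Five concentrations were tested for 48 h, and viability was read by ATPlite luminescence after 15 min at room temperature.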
# [12] = biological target: Cytochrome P450 2D6 (Homo sapiens) (UniProt P10635); assay: Cytochrome P450 family 2 subfamily D member 6 (CYP2D6) small molecule antagonists: luciferase biochemical (cell-free) qHTS assay (AID 1645840; active = well fitted curve in the direction sought with a large enough effect in the repeat runs; an effect the other way counts as inactive or inconclusive; also: nearly all actives have a fitted effect of over 55% in size)
# Cytochrome P450 2D6 (Homo sapiens), sequence (P10635 whole entry, looked up): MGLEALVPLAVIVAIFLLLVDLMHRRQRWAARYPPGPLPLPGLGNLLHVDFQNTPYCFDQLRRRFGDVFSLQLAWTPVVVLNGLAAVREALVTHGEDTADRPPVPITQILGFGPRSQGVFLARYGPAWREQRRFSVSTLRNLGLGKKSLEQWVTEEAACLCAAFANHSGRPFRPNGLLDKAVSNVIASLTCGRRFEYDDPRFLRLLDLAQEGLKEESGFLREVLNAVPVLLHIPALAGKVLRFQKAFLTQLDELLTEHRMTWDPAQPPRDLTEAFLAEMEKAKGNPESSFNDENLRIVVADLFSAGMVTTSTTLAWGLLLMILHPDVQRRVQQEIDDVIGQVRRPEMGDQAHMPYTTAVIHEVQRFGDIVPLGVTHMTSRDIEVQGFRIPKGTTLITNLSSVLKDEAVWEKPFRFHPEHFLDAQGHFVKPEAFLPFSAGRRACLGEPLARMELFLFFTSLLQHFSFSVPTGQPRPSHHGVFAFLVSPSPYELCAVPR
# Method in brief: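 P450-Glo luminescent screen: recombinant CYP2D6 enzyme–proluciferin substrate mix preincubated with compound 10 min at room temperature, then NADPH regeneration added for 1 h at room temperature. Detection reagent added for 20 min; luciferin light read as relative luminescence units.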
# [13] = biological target: Cytochrome P450 2C9 (Homo sapiens) (UniProt P11712); assay: Cytochrome P450 family 2 subfamily C member 9 (CYP2C9) small molecule antagonists: luciferase biochemical (cell-free) qHTS assay (AID 1645842; active = well fitted curve in the direction sought with a large enough effect in the repeat runs; an effect the other way counts as inactive or inconclusive; also: nearly all actives have a fitted effect of over 55% in size)
# Cytochrome P450 2C9 (Homo sapiens), sequence (P11712 whole entry, looked up): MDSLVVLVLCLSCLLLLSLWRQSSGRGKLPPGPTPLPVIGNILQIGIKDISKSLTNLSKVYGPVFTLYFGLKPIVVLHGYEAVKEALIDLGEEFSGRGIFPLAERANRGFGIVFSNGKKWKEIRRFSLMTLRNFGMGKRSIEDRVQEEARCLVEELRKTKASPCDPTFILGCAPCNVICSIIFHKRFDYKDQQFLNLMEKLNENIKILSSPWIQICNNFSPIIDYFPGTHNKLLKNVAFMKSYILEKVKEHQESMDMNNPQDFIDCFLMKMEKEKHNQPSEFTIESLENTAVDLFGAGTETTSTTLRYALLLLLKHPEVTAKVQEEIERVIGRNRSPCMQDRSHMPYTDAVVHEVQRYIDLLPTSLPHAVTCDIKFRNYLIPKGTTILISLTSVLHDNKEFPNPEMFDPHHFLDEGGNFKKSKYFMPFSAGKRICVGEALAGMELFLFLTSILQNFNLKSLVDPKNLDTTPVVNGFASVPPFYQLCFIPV
# Method in brief: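 Luminescence, after 20 min with luciferin detection reagent, reflected CYP2C9 turnover during a 1 h NADPH-driven reaction at 37C. Enzyme-substrate mix contained 0.4% bovine serum albumin and was preincubated with compound 10 min at room temperature.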
# HeLa = assay: Primary qHTS to identify gynecologic anti-cancer compounds using libraries of approved drugs and bioactive compounds (AID 1345084); conditions: Gynecologic cancer cell panel viability, ATPlite luminescence, 48 h; series mostly up to 57.5 µM; also: nearly all actives have a fitted effect of over 55% in size; also: potency is read from the fitted curve at half-maximal effect
# Method in brief: as §1
# HACAT [14] = assay: qHTS assay to identify novel small-molecules to repurpose for Merkel cell carcinoma treatment (AID 1296009); conditions: MCC and control cell lines, CellTiter-Glo viability, 72 h; at 44.8 µM (top of the series) unless noted; also: nearly all actives have a fitted effect of over 60% in size
# Method in brief: (§2)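 qHTS format: cells treated with library compounds in DMSO across 8 (NPC) or 11 (MIPE) concentrations. Readout after 72 hr at 37 degree celsius was CellTiter-Glo luminescence.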
# CRL-7250 = normal cell line; assay: as above; conditions: MCC and control cell lines, CellTiter-Glo viability, 72 h; series mostly up to 92 µM
# Method in brief: as §2
# [15] = Cytotoxicity counterscreen for inhibitors of SARS-CoV-2 cell entry (AID 1645845; calls by dose curve; also: potency is read from the fitted curve at half-maximal effect; nearly all actives have a fitted effect of over 50% in size)
# Method in brief: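 Expi293F/hACE2 cells seeded overnight; cpd pin-transferred in DMSO, 1 h preincubation, + media, 48 h 37 C 5% CO2; ATPLite 1step luminescence; normalized to cells and no cells.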
# [16] = measured here: PEO1 parental Z-AUC
structure (smiles),measurement,setting,value
C[C@H]1CCC/C=C/C2C[C@H](O)C[C@H]2[C@H](O)/C=C/C(=O)O1 (stereo partly specified),Potency,[1],0.146 µM (active)
same,Potency,[2],inactive
same,Potency,[3],inactive
same,Potency,[4],163 nM (active) and 417 nM (active)
same,Potency,[5],inactive
same,Z-AUC,[6],-0.883 (inactive)
same,Z-AUC,[6]; [16],-1.19
same,Z-AUC,[6]; measured here: PEO4 Z-AUC,-1.2
same,Potency,HaCat [7],0.184 µM (active)
C[C@H]1O[C@@H](O[C@H]2CC[C@]3(CO)C4CC[C@]5(C)[C@@H](C6=CC(=O)OC6)CC[C@]5(O)[C@@H]4CC[C@H]3C2)[C@H](O)[C@H](O)[C@@H]1O[C@@H]1O[C@H](CO)[C@@H](O)[C@H](O)[C@H]1O (stereo partly specified),Potency,[8],0.862 µM (active)
same,Potency,[4],1.08 µM (active)
same,activity,[9],-90%
same,"activity change, negative = inhibition",[10],-0.722% [at 19.1 µM]
same,activity,[11],-7.07%
same,Potency,[5],inactive
same,Potency,HaCat [7],5.44 µM (active)
same,Potency,SKOV3,2.82 µM (active)
COC1CC(O[C@H]2CC[C@]3(C)C4CC[C@]5(C)[C@@H](C6=CC(=O)OC6)[C@@H](OC(C)=O)C[C@]5(O)C4CC[C@@H]3C2)OC(C)C1O[C@@H]1O[C@H](CO)[C@@H](O)[C@H](O)[C@H]1O (stereo partly specified),Potency,[8],0.544 µM (active)
same,Potency,[4],0.483 µM (active)
same,Potency,[5],inactive
same,Potency,HaCat [7],1.72 µM (active)
same,Potency,SKOV3,0.891 µM (active)
CC(=O)O[C@H]1CN2CCC1CC2,Potency,[1],inactive
same,Potency,[8],inactive
same,Potency,[3],inactive
same,Potency,[4],inactive
same,Potency,[5],inactive
same,max response,HaCat [7],1.98% (inactive)
same,Potency,SKOV3,inactive
C[C@H](CCC(=O)O)C[C@H](C)C[C@H](C)C(=O)/C=C(\O)[C@H](C)C[C@H](C)C/C=C/[C@@H](C)[C@@H](O)[C@@H](C)[C@@H](O)C[C@@H]1CC[C@@](C)([C@H]2CC[C@@](C)([C@@H](C)O)O2)O1,Potency,[3],inactive
same,Potency,[4],4.47 µM (active)
same,max response,HaCat [7],-1.41% (inactive)
COc1ccsc1CNCC[C@@]1(c2ccccn2)CCOC2(CCCC2)C1,Potency,[8],inactive
same,Potency,[2],inactive
same,Potency,[12],inactive
same,Potency,[13],inactive
same,Potency,[4],inactive
same,Potency,[5],inactive
same,max response,HaCat [7],-8.27% (inactive)
same,Potency,HeLa,inactive
same,Potency,SKOV3,inactive
CCC(C)(O)C1(C(=O)O)COC(=O)C1 (stereo unspecified),Potency,[1],inactive
same,Potency,[8],inactive
same,Potency,[3],inactive
same,Potency,[4],inactive
same,outcome,HaCat [7],inactive
same,outcome,HACAT [14],inactive [at 92 µM]
same,Potency,HeLa,inactive
same,Potency,SKOV3,inactive
Cc1c(Cl)c(OCC(=O)N2CCN(C)CC2)nc2sc(C(=O)NC3CC3)c(N)c12,Potency,[1],inactive
same,Potency,[8],inactive
same,Potency,[2],inactive
same,Potency,[3],inactive
same,Potency,[12],inactive
same,Potency,[4],inactive
same,max response,HaCat [7],-0.624% (inactive)
same,Potency,HeLa,inactive
same,Potency,SKOV3,inactive
CC(=O)O[C@H]1CC[C@@]2(CI)C(=CC[C@@H]3[C@@H]2CC[C@]2(C)C(=O)CC[C@@H]32)C1,Potency,[8],inactive
same,Potency,[2],inactive
same,Potency,[3],inactive
same,Potency,[5],inactive
same,outcome,HaCat [7],inactive
same,Potency,CRL-7250,inactive
same,outcome,HACAT [14],inactive
same,Potency,HeLa,inactive
same,Potency,SKOV3,inactive
C[C@@H]1CN(Cc2ccc(F)cc2)CCN1C(=O)COc1ccc(Cl)cc1NC(N)=O,Potency,[2],inactive
same,Potency,[3],inactive
same,Potency,[15],2.51 µM (active)
same,Z-AUC,[6],-0.0879 (inactive)
same,Z-AUC,[6]; [16],-1.28
same,Z-AUC,[6]; measured here: PEO4 Z-AUC,0.406
same,max response,HaCat [7],-27% (inactive)
same,Potency,HeLa,inactive
same,Potency,SKOV3,3.16 µM (active)
